Measurements published in PubChem BioAssay (EPA / NIEHS).
Activity calls are given as the source filed them. Rule for the calls: active = hit-call score of the fitted dose curve at least 0.9, where 1 is the maximum; inactive = score below 0.9.

Experiment: APR_HepG2_MitoticArrest_72hr: Apredica 72-hour HepG2 Assay for Mitotic Arrest (AID 2282918)
Conditions: high-content imaging, actives raise or lower the signal
Procedure: APR_HepG2_72hr is a cell-based, multiplexed-readout assay that uses HepG2, a human liver cell line, with measurements taken at 72 hours after chemical dosing in a 384-well plate.APR_HepG2_MitoticArrest_72hr is one of 10 assay component(s) measured or calculated from the APR_HepG2_72hr assay. It is designed to make measurements of cell phenotype, a form of morphology reporter, as detected with fluorescence intensity signals by HCS Fluorescent Imaging technology.Data from the assay component APR_HepG2_MitoticArrest_72hr was analyzed into 1 assay endpoint. This assay endpoint, APR_HepG2_MitoticArrest_72hr, was analyzed with bidirectional fitting relative to DMSO as the negative control and baseline of activity. Using a type of morphology reporter, measures of protein for gain or loss-of-signal activity can be used to understand the signaling at the pathway-level as they relate to the gene . Furthermore, this assay endpoint can be referred to as a primary readout, because this assay has produced multiple assay endpoints where this one serves a signaling function. To generalize the intended target to other relatable targets, this assay endpoint is annotated to the cell cycle intended target family, where the subfamily is arrest.
Cells were treated with dimethyl sulfoxide (DMSO) as a solvent control at a final concentration of 0.5% v/v or with compounds in DMSO with a resulting final DMSO concentration of 0.5% v/v. Compound treatment was done at concentrations of 0.39, 0.78, 1.56, 3.12, 6.24, 12.5, 25, 50, 100, and 200 uM in duplicate on each plate. Cells were treated with compounds for 1, 24, or 72 hr. Carbonyl […] m-chloro-phenylhydrazone (CCCP) and taxol were used as positive controls for mitochondrial function and cytoskeletal stability, respectively; DMSO served as the negative control for this experiment. Cells were fixed by the direct addition of 50 uL formaldehyde in Hank's Balanced Salt Solution (HBSS) to a final concentration of 3.7%. After incubation in the fixation medium for 30 min at room temperature (293-298 K), cells were rinsed twice with HBSS and treated with cell permeabilization buffer (16 uL of 0.5% Triton X-100) for 10 min at room temperature (293-298 K) before labeling. For mitochondrial membrane potential and mitochondrial measurements, pre-fixed cells were incubated with 50 uL of MitoTracker Red CMXRos (Invitrogen) at a concentration of 250 nM for 30 min before fixation. In the remaining cases, post-fixed cells were labeled by incubation with a multiplexed mixture of primary antibodies in HBSS for 60 min at room temperature (293-298 K) to detect immunoreactivity of c-Jun (1:500), phospho-histone H3 (1:100), phospho-histone H2A.x (1:200), p53 (1:400), alpha-tubulin (1:200) and Hoechst 33342 (2 ug/mL). Cells were labeled for multiplexed imaging on two separate plates: a) Hoechst 33342, MitoTracker Red, phospho-histone H3, and alpha-tubulin, and b) Hoechst 33342, phospho-histone H2A.x, and c-Jun. A final rinse with HBSS (50 uL) was performed before analysis. The primary and secondary antibodies for the proteins were phospho-histone H3 (rabbit anti-phospho-histone H3 and FITC-donkey anti-rabbit IgG), phospho-histone H2A.x (mouse anti-phospho-histone H2A.x and FITC-donkey anti-mouse IgG), c-Jun (rabbit anti-phospho-c-Jun and Cy3-donkey anti-rabbit IgG), p53 (sheep anti-p53 and Cy5-donkey anti-sheep IgG), alpha-tubulin (mouse anti-alpha-tubulin and Cy5-donkey anti-mouse IgG). These antibodies are available as the CellCiphr HepG2 assay kit (Millipore).Digital images of each well were captured using a Cellomics ArrayScan VTI (Thermo Scientific Cellomics) (0.8 NA objective, 0.63x optical coupler, and XF-93 filter set) at 20x magnification. The images were acquired using the autofocus feature of the ArrayScan instrument, which entails the following steps. First, the camera focuses on channel 1 (Hoechst 33342), where nuclei are identified. Second, a Z offset of 1 um is used for capturing mitochondria (MitoTracker Red). […]

AC50, active:
CN(C)c1ccc(Cc2ccc(N(C)C)cc2)cc1 30.7 µM
CCCCC(CC)COC(=O)CCCCCCCCC(=O)OCC(CC)CCCC (stereo not given) 111 µM
O=c1n(CC2CO2)c(=O)n(CC2CO2)c(=O)n1CC1CO1 (stereo not given) 15.8 µM
CCOc1cccc(-n2cc(C(=O)N3CCN(c4cc(C(=O)O)c5ccccc5c4)CC3)nc2-c2ccc(C)cc2)c1 77.2 µM
CCCN(C1CCN(C(=O)C2CCNCC2)CC1)[C@@H]1CCc2ccc(OC)cc2C1 53 µM
CCn1nc(Cc2ccccc2)cc1C1CCN(C[C@H]2C[C@H](N(C)[C@@H](C(=O)O)C(C)C)C[C@@H]2c2cccc(F)c2)CC1 113 µM
CNS(=O)(=O)c1cc(C(=O)N2CCC(CCN3C4CCC3CC(n3c(C)nc5ccccc53)C4)(c3cccc(F)c3)CC2)c(Cl)cc1F (stereo not given) 10.3 µM
CC(C)=CCCC(C)CCO (stereo not given) 0.0229 µM
CCCCCCc1ccc(O)cc1O 33.7 µM
CCOC(=O)COc1ccc2c(c1)CC(NCC(O)c1cccc(Cl)c1)CC2 (stereo not given) 23.1 µM
COCCOc1cc2cc(C(=O)NC3CCN(C(C)C)CC3)n(CC(=O)Nc3ccc(Cl)cn3)c2cn1 63.2 µM
O=C(O)c1cccc(N(Cc2cccnc2)c2ccc(OC(F)F)c(OC(F)F)c2)c1 4.04 µM
CCCCCCCCCCCCCCCO 95.6 µM
O=P(OC(CCl)CCl)(OC(CCl)CCl)OC(CCl)CCl 39.6 µM

outcome, inactive:
C[C@](N)(Cc1ccc(O)c(O)c1)C(=O)O
C1N2CN3CN1CN(C2)C3
CC(C)CCO
CC1(C)C(=O)N(Br)C(=O)N1Br
CC[C@H]1OC(=O)[C@H](C)[C@@H](O[C@H]2C[C@@](C)(OC)[C@@H](O)[C@H](C)O2)[C@H](C)[C@@H](O[C@@H]2O[C@H](C)C[C@H](N(C)C)[C@H]2O)[C@](C)(O)C[C@@H](C)C(=O)[C@H](C)[C@@H](O)[C@]1(C)O
CCOC(=O)CC(CC(=O)OCC)(OC(C)=O)C(=O)OCC
O=C1CCCCCN1
CC(O)CN(CCN(CC(C)O)CC(C)O)CC(C)O (stereo not given)
CCNc1ccccc1
CC1=CC(=O)CC(C)(C)C1
CNCc1ccc(NC(=O)c2c[nH]c3c2C(=O)CCC3)cc1
Cn1c(=O)cc(Oc2ccc(F)cc2F)c2cnc(NCC(C)(C)O)nc21
CCCCC(CC)COC(=O)c1ccc(C(=O)OCC(CC)CCCC)cc1 (stereo not given)
CC(=O)c1ccc2c(c1)[C@H](NC(=O)c1ccc(F)cc1)[C@@H](O)C(C)(C)O2
O=C(CCCCCCCCc1cccnc1)N1CCC(C=C(c2ccccc2)c2ccccc2)CC1
O=C(O)c1cc(N=Nc2ccc(S(=O)(=O)Nc3ccccn3)cc2)ccc1O
Cc1ccc(C)c(O)c1
CCN(C(=O)c1cc(C)cc(OC[C@H](C)Nc2ccncc2)c1)C(C)C
CC(C)(O)c1coc(S(=O)(=O)NC(=O)Nc2c3c(cc4c2CCC4)CCC3)c1
O=C1CCC(N2C(=O)c3ccccc3C2=O)C(=O)N1 (stereo not given)
CC(C)=CCC/C(C)=C/CO
O=C(O)CCN(C1(C(=O)NO)CCCC1)S(=O)(=O)c1ccc(Oc2ccc(F)cc2)cc1
CCCCCCCCCCCCc1ccccc1
COc1ccc2sc(C(=O)Nc3nnn[nH]3)c(OC(C)C)c2c1
CCOCCO
CC/C(=C\C(=N/O)C(N)=O)C(C)[N+](=O)[O-] (stereo not given)
